Laboratory results as given in the supplement of paper PMC10681739.

Tests used:
ETS1 = target: T1, ETS1 (UniProt P14921); assay: ETS1 binding intensity (PBM fluorescence), ETS1 alone (arbitrary fluorescence units); higher = stronger binding; details: ETS1 concentration 1 nM; RUNX1 concentration 0 nM
T1 sequence: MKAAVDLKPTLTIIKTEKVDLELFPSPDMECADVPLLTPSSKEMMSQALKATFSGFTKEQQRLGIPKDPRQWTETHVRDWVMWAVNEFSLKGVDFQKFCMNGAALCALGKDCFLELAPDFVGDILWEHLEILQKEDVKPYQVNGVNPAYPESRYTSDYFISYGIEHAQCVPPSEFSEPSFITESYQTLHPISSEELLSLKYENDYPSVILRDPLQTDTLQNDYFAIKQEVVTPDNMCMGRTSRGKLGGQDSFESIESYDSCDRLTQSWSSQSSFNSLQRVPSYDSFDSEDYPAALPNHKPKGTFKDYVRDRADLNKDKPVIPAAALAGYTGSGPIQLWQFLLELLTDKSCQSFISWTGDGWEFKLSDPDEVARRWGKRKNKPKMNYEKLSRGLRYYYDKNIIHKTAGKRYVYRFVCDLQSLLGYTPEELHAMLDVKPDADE

RUNX1 [1] = target: RUNX1 (UniProt Q01196); assay: RUNX1 binding intensity (PBM fluorescence), RUNX1 alone (arbitrary fluorescence units); higher = stronger binding; details: RUNX1 concentration 2 nM; ETS1 concentration 0 nM
Chain of RUNX1 (Q01196 whole entry): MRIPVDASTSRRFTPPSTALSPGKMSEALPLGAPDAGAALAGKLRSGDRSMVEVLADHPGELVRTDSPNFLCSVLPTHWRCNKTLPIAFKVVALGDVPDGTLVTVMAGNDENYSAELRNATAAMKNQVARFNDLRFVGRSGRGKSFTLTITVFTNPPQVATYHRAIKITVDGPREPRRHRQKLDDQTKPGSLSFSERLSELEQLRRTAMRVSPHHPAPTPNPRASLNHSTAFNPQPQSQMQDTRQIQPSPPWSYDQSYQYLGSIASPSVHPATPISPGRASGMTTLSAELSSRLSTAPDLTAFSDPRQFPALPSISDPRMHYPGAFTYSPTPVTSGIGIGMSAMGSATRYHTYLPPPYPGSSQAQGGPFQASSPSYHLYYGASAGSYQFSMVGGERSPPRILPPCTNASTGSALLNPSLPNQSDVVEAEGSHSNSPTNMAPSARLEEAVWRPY
Method: (§1)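 Cooperative gcPBM on 36-bp genomic probes with neighbouring ETS1 and RUNX1 sites. Recombinant human RUNX1 (2 nM) was incubated alone or with ETS1 (25 nM) and detected with anti-RUNX1 antibody plus Alexa488 secondary. Values are medians over 4 replicate spots; the RUNX1+ETS1 data were normalised to the RUNX1-only data. The probes sit in constant array flanks that are not printed.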

RUNX1 [2] = target: RUNX1 (UniProt Q01196); assay: RUNX1 binding intensity (PBM fluorescence) in presence of ETS1, normalised to RUNX1-only experiment (arbitrary fluorescence units); higher = stronger binding; details: RUNX1 concentration 2 nM; ETS1 concentration 25 nM
Method: as §1
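Wherever RUNX1 binding intensity (PBM fluorescence) in presence of ETS1, normalised to RUNX1-only experiment is given: Full-length recombinant human ETS1 or RUNX1 bound to double-stranded 36-bp genomic probes on microarrays, detected by protein-specific primary antibody and Alexa488 secondary, spot fluorescence as median of four replicate spots.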
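Wherever RUNX1 binding intensity (PBM fluorescence), RUNX1 alone is given: Full-length recombinant human RUNX1 bound to double-stranded 36-bp genomic probes on a high-density microarray, scored as Alexa488 fluorescence per spot via anti-RUNX1 antibody, median of four replicate spots.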

| Sequence | ETS1 binding intensity (ETS1) | RUNX1 binding intensity (RUNX1 [1]) | RUNX1 binding intensity (RUNX1 [2]) |
| --- | --- | --- | --- |
| GAGCACAGGAAAAGCTGGTGCCAACCACAAGTGCTT | 368 | 815 | 971 |
| TTGCCATTCCAGGAAATGAGCTTACCACATTGACTG | 1980 | 798 | 1070 |
| ACTGAACAAACCGGATGTGGTTGCCACCTGCAATCT | 19800 | 848 | 21800 |
| CTTAGAGTACCAGGATGTGGTTTGGCCTGGGGGTGG | 1790 | 1000 | 1800 |
| ACCTGTAGGCGGAAGTCTGTGGCTTTATTTACACAG | 2340 | 792 | 1730 |
| GATATGGCAGGAAGTAGGGCCTGGAAACCGCACGGC | 3390 | 954 | 2000 |
| CAGAAACATCCCTCCTGCCGCCGCTTTGTGGTACCA | 378 | 983 | 925 |
| GATTGTTATGTCCGGAAACCGCTTATCAGAGCCCTG | 2870 | 861 | 1590 |
| CATTCAGTAAAAGGATGTGGTTTAGAACAGATGAAA | 1230 | 958 | 2150 |
| AGAATCGCATCAGGATGTGGTGAGGGAGCACATTTG | 948 | 713 | 969 |
| AACCATTACAGGATGTGAGATTCAAACCACTAACAG | 2270 | 849 | 1180 |
| GCGCAAAGCCGGAAGGAGGGGTTTGCGGCTGGGGAG | 1730 | 769 | 1360 |
| CTCTCACTTCCCGTGTGAGAAAAACCACAGAAAAGC | 651 | 1890 | 4200 |
| AGCTGCATTTCCGGGCAGGCAATGAAACCACAGAGT | 1100 | 918 | 2370 |
| AGGTACCAGGCCCGGAAACCACGGAAAGGGGAACTT | 3050 | 862 | 1100 |
| CACCTCGGGGGTTTCCGGTCCGTGGTTAGCTCCTTC | 2600 | 1030 | 2930 |
| CAAGAGAAAGGAAGTGGAAGCTCTTGTGGTCTGGAA | 1460 | 733 | 1240 |
| CAGCCTTGCCGGAAGGCAGAGTTTGTGGTCAGACCG | 1090 | 1330 | 2500 |
| TGCGAGGTTGCCAGGAAACCGCGAAGCCGAGGTCCC | 808 | 1120 | 1530 |
| GAGAAACAGGAAGAGGGGTGGTGGTTACGGAACACG | 2290 | 807 | 1340 |
| GGTTGTAAGTTCACAGGATGTGGTGTGTCCCTGTGG | 4130 | 827 | 1400 |

| Sequence | ETS1 binding intensity (ETS1) | RUNX1 binding intensity (RUNX1 [1]) | RUNX1 binding intensity (RUNX1 [2]) |
| --- | --- | --- | --- |
| AGGACGGGCGGAAGTGGCTGCGGTGGATGGTGGGAG | 4180 | 797 | 3180 |
| GAGTGGGCGGAAATCCGTGCCTGGCAGACCACAAAG | 1320 | 765 | 1500 |
| CCGCTTCCTTAGAGGTTAAGTGGTGGTGGTTCAGTT | 473 | 856 | 1230 |
| GGCGGTGACCGGAAGAGCTGAGTCACCGCAGGCGAC | 4020 | 813 | 1600 |
| TGCTTTTCAGGTGCAGGAAGTGGTTTGCCTTTGCCC | 7810 | 788 | 1200 |
| CACCTGCAGTGAAGAGGATGTGGGCAAAGATTATGC | 1350 | 746 | 1100 |
| TTCAACAGGATGTGGGAACTTGACTCTCGCCGCAAA | 3560 | 737 | 3720 |
| GCCGGCGGCCGGAAGTCTATCCCGCAGAAGCGCAGC | 9360 | 736 | 1900 |
| ACACCCCAGGAAGTGGCAGAGACCACAACAAGTCAG | 704 | 874 | 1910 |
| TTCAACAGGATATTGCTTTGTTACCACAGGCCCTTT | 1590 | 946 | 1490 |
| CCAGCCGGAAGCCCCGCCCCCTAGAGGCACCGCGGA | 1010 | 1000 | 1270 |
| GCCGGGCACCCCGGAAGACCGCTGGGAACCGGCTTT | 1080 | 656 | 1080 |
| AAAGCATTTCCTGCCTTGACTTAACCACAAGACAGG | 1880 | 1460 | 4320 |
| AGCTCCACCGGAAACGGCCTGGCCGCAGCCAATCAG | 7110 | 806 | 2450 |
| GCACTGTAGGCAGGATGTGGGCAGGGGAAACTCAGG | 3720 | 827 | 2870 |
| ACCTGAGCAGGAAGTAGCTGAGGTCGCGGTGCAGCA | 2940 | 730 | 1080 |
| AGCCTACATCCTGCACTGCTTAACCACAGCCCGCCT | 509 | 1960 | 5470 |
| GCCCAGGGCGGCCGGAAGTTTGCGGGGCGGGGCGGA | 8880 | 754 | 1480 |
| GGACCGGTGTCTGGCGGATGCGGTCGTGAAGATAGG | 1200 | 710 | 1130 |
| GTTCAGCAGGAAGTGGATGTGGATGTGTGGTTGCCA | 3230 | 826 | 1290 |
| GGCCGGCTTCCGGGGCGGGTGGAAAGGAGCCACAAG | 501 | 750 | 1260 |
